The full list was thinned out, with hits kept by preference.
ST2 inh: blocks human ST2 binding to IL-33 | Q01638 | AlphaLISA ST2-Fc/biotin-IL-33 interaction, 1 h | inhibition, % for hits at 17 µM | hit rate 2.3% among 78,000 | AID 1259354; in the data active = inhibition above about 30%
Target sequence (Q01638 whole entry, looked up): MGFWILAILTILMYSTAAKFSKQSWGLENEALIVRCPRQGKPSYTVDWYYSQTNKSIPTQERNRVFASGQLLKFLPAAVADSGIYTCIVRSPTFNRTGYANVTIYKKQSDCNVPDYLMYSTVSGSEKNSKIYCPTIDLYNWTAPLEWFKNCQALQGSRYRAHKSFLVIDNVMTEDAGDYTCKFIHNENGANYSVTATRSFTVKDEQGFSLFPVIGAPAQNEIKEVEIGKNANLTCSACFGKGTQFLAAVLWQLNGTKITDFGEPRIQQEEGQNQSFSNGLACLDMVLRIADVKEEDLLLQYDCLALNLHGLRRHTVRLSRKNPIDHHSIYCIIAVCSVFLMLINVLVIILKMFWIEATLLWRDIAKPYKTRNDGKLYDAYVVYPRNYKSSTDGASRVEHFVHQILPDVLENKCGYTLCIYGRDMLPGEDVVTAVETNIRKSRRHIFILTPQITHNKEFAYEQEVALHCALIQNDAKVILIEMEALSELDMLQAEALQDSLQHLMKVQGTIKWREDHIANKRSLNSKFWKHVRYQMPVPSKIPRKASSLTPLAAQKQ
A number is an active result; n = inactive; ! = a repeat was not active.

SMILES	ST2 inh
CC(C)(C)c1ccc(C(=O)N2CCN(c3ccc([N+](=O)[O-])c(NCc4ccco4)c3)CC2)cc1	31%
Cc1ccc(S(=O)(=O)Nc2ccccn2)cc1C	n
Cc1c(Cl)cccc1NC(=O)CSCc1ccc([N+](=O)[O-])cc1	n
Cn1c(Sc2ccc([N+](=O)[O-])cn2)nc2ccccc21	n
COc1ccc(Br)c(C2Oc3nc(SC)nnc3-c3ccccc3N2C(C)=O)c1 (stereo not given)	n
CCN1/C(=C/C=c2/sc3nc4ccccc4n3c2=O)C=Cc2ccccc21	43%
CCOC(=O)C(CC)Sc1nc2c(c(=O)n1-c1ccccc1)SCC2 (stereo not given)	n
O=[N+]([O-])c1ccc(S(=O)(=O)N2CCN(c3ccc(Cl)cc3)CC2)cc1	33%
O=c1oc2ccc(Br)cc2cc1-c1nnc(-c2ccccc2Br)o1	n
O=C(Nc1ccc([N+](=O)[O-])cc1)c1cc2ccccc2o1	n
O=C(c1cc([N+](=O)[O-])ccc1N1CCOCC1)N1CCOCC1	n
COCCCNC(=O)CN1C(=O)/C(=C\c2ccc(C(F)(F)F)cc2)Sc2ccccc21	n
CCCn1cnc2c1CN(C(=O)c1ccc(N(C)C)cc1)[C@H](C(=O)OC)C2	n
COc1ccccc1/C=C1/C(=O)NN(c2ccc(C)c(Cl)c2)C1=O	n
Cc1cccc(N2C(=O)c3c(C)nc4ccccc4c3C2=O)c1C	n
Fc1ccc(CCC2CCCN(C3CCN(Cc4ccccn4)CC3)C2)cc1 (stereo not given)	n
CC1(C)OC(=O)C(=CNC(CC(N)=O)C(=O)O)C(=O)O1 (stereo not given)	n
CC(c1cc2ccccc2[nH]1)N(C)C(=O)c1cnn2c1CCCC2 (stereo not given)	n
COc1ccc(NC(=O)C(C)(C)C)cc1	n
Cc1nn(Cc2ccc(Cl)cc2)c(C)c1NC(=O)c1cc(-c2ccc(F)cc2)on1	n
COc1cccc(/C=C2/C(=O)NN(c3ccc(C)c(Cl)c3)C2=O)c1OCC#N	n
O=C(c1cc(-c2ccc(F)cc2)on1)N1CCN(Cc2ccccc2)CC1	n
CC(=O)N[C@@H](Cc1cnc[nH]1)C(=O)N1CCC(CO)(Cc2ccccc2)CC1	n
CCCCC1=NN(C(=O)c2cccc(Br)c2)C(O)(C(F)(F)F)C1 (stereo not given)	n
O=C(C(Cl)Cl)N1CCN(c2ccc([N+](=O)[O-])cc2)CC1	n
SMILES	ST2 inh
CCN1/C(=c2/sc3nc4ccccc4n3c2=O)Sc2ccc(OC)cc21	n
COc1ccc(CNC(=O)CN2CCCN(Cc3ccccc3)S2(=O)=O)cc1	n
CC(=O)n1cc(C(C[N+](=O)[O-])SCCN)c2ccccc21 (stereo not given)	30.0%
CCOc1ccc(C2Oc3c(cc(Br)cc3OC)C=C2[N+](=O)[O-])cc1OC (stereo not given)	36%
O=C1Nc2ccccc2C(O)(C(=O)NCc2ccc3c(c2)OCO3)N1c1ccccc1 (stereo not given)	30%
CCC(C)Sc1oc(-c2ccco2)nc1S(=O)(=O)c1ccccc1 (stereo not given)	n
COc1ccc2cc3cc(C(=O)Nc4ccc(F)cc4)sc3nc2c1	35%
Cn1c(CNc2ccccc2)cc(=O)n(C)c1=O	n
CC1=NOC(C)(CNC(=O)c2cc(CC(C)C)nn2C)C1 (stereo not given)	n
COc1ccc(-c2nc3c(=O)n(C)c4ccccc4c3o2)cc1	n
COc1ccc(NC2=C(C)C(=O)CC2)cc1	n
CC(=O)N1CCC(N2C[C@H](O)C[C@H]2c2nc(-c3ccc4c(c3)OCO4)no2)CC1	42%
Cc1cccc(N=Cc2c(Nc3cccc(C)c3)nc3ccccn3c2=O)c1	44.0%
O=[N+]([O-])c1ccc(N2CCOCC2)cc1NCc1ccco1	n
Cc1ccc(C2OC(=O)c3ccccc32)cc1Cl (stereo not given)	n
COc1cccc(/C=C2/C(=O)NN(c3ccc(C)c(Cl)c3)C2=O)c1	n
O=C1Nc2ccccc2/C1=C/C(=O)c1ccc(Cl)cc1	32.0%
O=C(Nc1ccccc1F)c1ccccc1	n
O=C(CN1C(=O)/C(=C/c2ccccc2F)Sc2ccccc21)NCc1ccccc1Cl	n
N#CC1=C(N)SC(N)=C(C#N)C1c1ccc(Cl)cc1Cl	n
O=C(O)CCCC(=O)N[C@H]1CO[C@H]2[C@@H]1OC[C@@H]2Nc1nccc(-c2cccs2)n1	n
O=C(NCc1ccc(F)cc1)C1C2C=CC3(CN(Cc4ccccc4)C(=O)C13)O2 (stereo not given)	n
O=C(c1n[nH]c2c1CCCC2)N(CC1CCN(C2CCCC2)CC1)CC1CCCO1 (stereo not given)	n
O=C1/C(=C/c2ccsc2)CS/C1=C\c1ccsc1	39%
Cc1ccccc1C1C(C#N)=C(N)OC2=C1C(=O)CC(C)(C)C2 (stereo not given)	n
SMILES	ST2 inh
CCOc1ccc2sc(C=NCCc3ccccn3)c(O)c2c1	n
O=C(Nc1cccc(F)c1)N1CCN(c2ccc(F)cc2)CC1	n
Cc1c(NC(=O)c2ccc([N+](=O)[O-])cc2Cl)cccc1-c1nc2cc(Cl)ccc2o1	n
O=[N+]([O-])C1=Cc2cc(Br)cc(Br)c2OC1c1ccc2c(c1)OCO2 (stereo not given)	60%
Cc1nc2c(c(N3CCCC3)n1)CCN(C(=O)c1snnc1C)C2	n
O=C1NC(c2cccc(Br)c2)Nc2ccccc21 (stereo not given)	n
O=[N+]([O-])c1cccc(C=Nc2ccc(F)cc2)c1O	n

Assay outcomes from PubChem.
